Screening data as filed in PubChem.
M1 ag: human M1 muscarinic receptor agonists, primary screen, Fluo-8 calcium fluorescence, CHO-K1 cells, HTS. CHO-K1 hM1, agonist mode; 0% DMSO, 100% acetylcholine EC100. activation, % at 3 µM. 360,000 tested, 0.33% active. AID 588814, 2011;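 active = activation above the run's mean compound activation plus 3 SD, cut at about 16% in these data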;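 note: peak over basal fluorescence ratio within a 140 s kinetic read after compound addition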
Target sequence (P11229 whole entry, looked up): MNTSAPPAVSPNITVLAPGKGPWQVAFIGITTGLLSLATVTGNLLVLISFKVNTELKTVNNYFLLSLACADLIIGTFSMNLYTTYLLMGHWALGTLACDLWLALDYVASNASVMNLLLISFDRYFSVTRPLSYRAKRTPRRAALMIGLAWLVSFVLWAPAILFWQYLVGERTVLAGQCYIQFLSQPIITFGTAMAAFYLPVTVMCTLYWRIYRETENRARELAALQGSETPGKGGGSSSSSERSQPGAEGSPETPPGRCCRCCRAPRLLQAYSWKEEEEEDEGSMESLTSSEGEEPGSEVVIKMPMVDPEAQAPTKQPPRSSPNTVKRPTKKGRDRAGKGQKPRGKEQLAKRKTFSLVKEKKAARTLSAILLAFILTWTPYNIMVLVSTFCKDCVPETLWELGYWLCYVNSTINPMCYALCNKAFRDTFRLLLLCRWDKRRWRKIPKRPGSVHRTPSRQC
CHO-K1 Ca PAM: nonselective calcium activators in parental CHO-K1 cells, primary screen, counter-screen for M1 PAM project, cell-based, Fluo-8 calcium fluorescence, full deck, 1536-well; ATP EC20; 0% at ATP EC20, 100% at ATP max; activation, % at 3 µM; 360,000 tested, 0.02% active; AID 602247, 2012;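 active = activation above the run cutoff, the mean activation of all test compounds plus 3 SD, cut at about 40% in these data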;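 note: peak over basal fluorescence ratio in a 140 s read after ATP addition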
CHO-K1 Ca ag: counter-screen for M1 agonists: effect in parental CHO-K1 cells | AID 602248, 2012 | Fluo-8 calcium fluorescence; scaled to maximal ATP response, vehicle zero | activation, % at 3 µM | 360,000 tested, 0.48% active; in the data active = activation above about 15%;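 note: untransfected CHO-K1 host cells lacking M1 receptor as counterscreen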
CHO-K1 Ca antag: counter-screen for M1 antagonists: effect in parental CHO-K1 cells; inhibition, % at 3 µM; 360,000 tested, 0.6% active; ATP-induced calcium, Fluo-8 fluorescence; AID 602250;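 active = inhibition above a per-plate cutoff, the plate's mean sample inhibition plus 3 SD, cut at about 24% in these data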
M1 antag: human M1 muscarinic receptor antagonists, primary screen, CHO-K1 cells, Fluo-8 calcium fluorescence, 1536-well | 360,000 tested, 1.3% active | CHO-K1 hM1, ACh EC80 antagonist | inhibition, % at 3 µM | AID 588852, 2011;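 active = percent inhibition above its own plate's cutoff, namely the mean of that plate's compound wells plus 3 SD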;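 note: peak over basal fluorescence ratio during 140 s after agonist addition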
CHRM1 PAM: human M1 muscarinic receptor positive allosteric modulators, primary screen, CHO-K1 cells, Fluo-8 calcium fluorescence, 1536-well. 360,000 tested, 0.088% active. AID 588819, 2011. activation, % at 3 µM. CHO-K1 hM1, ACh EC20; 0% = ACh EC20, 100% = maximal ACh. Muscarinic acetylcholine receptor M1 (Homo sapiens), P11229; in the data active = activation above about 19%, passing the limit was not always enough
Of the large screens only hits and unclear results are named; the others gave an inactive call. An excerpt weighted towards active compounds, which were near 2.3% of everything screened.

CN(C)CCC(O)(c1ccccc1)c1ccccc1	M1 antag 67
Cc1ccc(S(=O)(=O)N2CCC(N3CCN(C)CC3)CC2)cc1Cl	M1 antag 42
Cc1cc(C)nc(/N=C(\N)Nc2ccc(SC(F)F)cc2)n1	M1 ag 19, CHO-K1 Ca ag 30
Nc1ccc2nc3c(=O)n(C4CCCCC4)c(=O)[nH]c3nc2c1	M1 ag 100, CHO-K1 Ca ag 95, CHO-K1 Ca antag 30
COc1ccc(C(O)c2nc(-c3ccc(N(C)C)cc3)cs2)cc1 (stereo not given)	CHO-K1 Ca ag 23.6
C[C@H](CO)N1C[C@H](C)[C@H](CN(C)C(=O)Nc2ccc(C(F)(F)F)cc2)OCc2cnnn2CCCC1=O	none
CC(C)[C@H](NC(=O)c1c(F)cccc1F)C(=O)Nc1cccc(Br)c1	CHO-K1 Ca ag 19
COC(=O)CSc1nnc2n(C3CCCCC3)c(=O)c3c4c(sc3n12)CCCC4	none
COc1ccc(CCNC(=S)N2CCC(C(=O)c3ccc(F)cc3)CC2)cc1OC	CHO-K1 Ca ag 15
CCOC(=O)/C(C#N)=C/c1c(N2CCN(Cc3ccc4c(c3)OCO4)CC2)nc2c(C)cccn2c1=O	none
CCOC(=O)c1ccc(NC(=O)COC)cc1	none
c1ccc(CCNCCOc2ccccc2)cc1	CHO-K1 Ca ag 15
COC(=O)c1ccc(N2CCN(S(=O)(=O)c3ccc4ccccc4c3)CC2)c([N+](=O)[O-])c1	CHO-K1 Ca antag 27.7
CS(=O)(=O)c1ccccc1C(=O)N(CCC1=CCCCC1)c1c(N)n(Cc2ccccc2)c(=O)[nH]c1=O	none
Cn1c(NC(=O)c2ccc(F)cc2)c(-c2ccccn2)c(=O)c2ccccc21	none
CC(=O)c1c(C)oc2ccc(NS(=O)(=O)c3ccc(O)c(C(=O)O)c3)cc12	none
COc1cc(C)c(Br)cc1S(=O)(=O)NCCCN1CCOCC1	CHO-K1 Ca ag 19.8
Cc1ccccc1-n1nnnc1SC(C)C(=O)Nc1ccc(N2CCN(C)CC2)cc1 (stereo not given)	M1 antag 50.5
CCOC(=O)C1(CCCc2ccccc2)CCN(C(=O)CSC)CC1	none
CCc1nc2ccc(C(=O)N(C)CCCN(C)C)cn2c1N(C)CCCc1ccccc1	M1 antag 32
NC(=O)c1ccccc1NC(=O)c1ccccc1Cl	none
Cc1cccc(Cn2c(N3CCN(C)CC3)nc3c2c(=O)[nH]c(=O)n3C)c1	none
COCC1CCCN(Cc2nc(Cc3ccccc3)no2)C1 (stereo not given)	none
c1ccc(CCCN2CCOCC2)cc1	none
CC1=C(C(=O)Nc2ccccc2)C(c2ccco2)C(C#N)=C(SCC(=O)Nc2cccc(C)c2C)N1 (stereo not given)	none
CCCCn1c(-c2ccc([N+](=O)[O-])cc2)n[nH]c1=S	M1 antag 98
O=C(NC(NC(=S)Nc1ccccc1Cl)C(Cl)(Cl)Cl)c1cccc(Cl)c1 (stereo not given)	CHO-K1 Ca antag 24
C/C(=N\NC(=O)c1cccc(S(=O)(=O)N2CCCC2)c1)c1ccc(OCC(=O)N(C)C)cc1	none
CSc1ccc(CN(C)C(=O)C(Cc2ccccc2)NC(=O)c2ccccc2)cc1 (stereo not given)	M1 antag 44.0
C=CCn1c(-c2ccccc2)c[nH]c1=S	none
C[C@H](CO)N1C[C@H](C)[C@@H](CN(C)S(=O)(=O)c2ccccc2)Oc2ccc(NC(=O)CCC(F)(F)F)cc2C1=O	M1 antag 77
Cc1ccc(C(=O)NCC(=O)N(C)CC(=O)Nc2ccccc2Br)s1	none
O=C(CSC(=S)N1CCOCC1)Nc1ccc(S(=O)(=O)Nc2ncccn2)cc1	none
Cc1ccccc1OCC(=O)Nc1ccccc1NC(=O)c1ccco1	none
C[C@H](NC(=O)[C@@H]1CSC2c3ccccc3C(=O)N21)C(=O)NC1CCCCC1 (stereo not given in full)	none
C[C@@H]1CN([C@@H](C)CO)C(=O)CCCn2nncc2CO[C@@H]1CN(C)C(=O)Cc1ccccc1	none
CC(=O)c1ccc2c(c1)N(C)c1ccccc1S2	none
NC(=O)c1ccc(NC(=O)COC(=O)c2ccccc2SCC(=O)N2CCCC2)cc1	CHRM1 PAM 27
O=C(c1ccccc1F)N1CCN(Cc2ccc3c(c2)OCO3)CC1	none
COCC#Cc1ccc2c(c1)O[C@@H](CN(C)S(=O)(=O)c1cccc(F)c1)[C@@H](C)CN([C@H](C)CO)S2(=O)=O	none
O=C1/C(=C\c2ccc(O)cc2)SC(=S)N1c1cccnc1	M1 ag 16.5, CHO-K1 Ca ag 17.2
CN(C)S(=O)(=O)c1cccc(NC(=O)c2ccc(NS(=O)(=O)c3cccs3)cc2)c1	none
CCOc1ccc(NS(=O)(=O)c2ccc(C(=O)NCc3ccccn3)cc2)cc1	M1 ag 27.9, CHO-K1 Ca ag 21.1
Cc1c(C(=O)OCCN2CCCCC2)oc2ccccc12	M1 antag 91.8
CC1(C)CC(=O)c2c(oc3ccc(NS(=O)(=O)c4ccc(C(=O)O)cc4)cc23)C1	CHO-K1 Ca antag 25
COc1ccc(NS(=O)(=O)c2ccc3c(c2)N(C(C)=O)CCS3)cc1	CHO-K1 Ca ag 17
Cc1cccc(N2CCN(C(=O)C3CCN(S(=O)(=O)c4cccc5cccnc45)CC3)CC2C)c1 (stereo not given)	none
CNc1ccc(C(O)(C(F)(F)F)C(F)(F)F)cc1C(O)(C(F)(F)F)C(F)(F)F	CHO-K1 Ca antag 35
O=C1CCCCC1Nc1ccc2ccccc2c1 (stereo not given)	none
CCOC(=O)C1CCCN(c2ncnc3c2cnn3-c2cccc(C)c2)C1 (stereo not given)	M1 ag 44
COc1ccc(NS(=O)(=O)c2ccc(N3CCCC3)c(N)c2)cc1	M1 antag 40
CCN(C(=O)COC(=O)c1ccccc1Oc1ccccc1)c1c(N)n(Cc2ccccc2)c(=O)[nH]c1=O	none
O=C(c1ccccc1)N1CCN(S(=O)(=O)c2ccccc2)CC1	M1 antag 102
Cn1ccnc1C1CCCCN1Cc1nc(-c2ccc3c(c2)OCO3)no1 (stereo not given)	M1 antag 59
C[C@@H]1CCCCCCCCC(=O)OCCN[C@H](C)CCCCCCCCC(=O)OCCN[C@H](C)CCCCCCCCC(=O)OCCN1	M1 antag 47
Cc1c(N=O)c(-c2ccccc2)n(O)[n+]1[O-]	none
COc1ccc(C(=O)Nc2ccc3ccccc3c2)cc1	none
CCOc1ccc(CN2CCN(c3ncnc4scc(-c5ccccc5)c34)CC2)cc1	M1 ag 22.2
